# Hits are enriched below; roughly 3% of the tested compounds scored in any of these assays.
# Shn3 inh set2 – reduction of Shn3 3'UTR firefly luciferase signal, primary screen, Schnurri-3 inhibitor project, cell-based, Clone20 osteoblasts, set 2. Clone20 osteoblast Shn3 3'UTR firefly luciferase, 24 h. inhibition, % at 12.5 µM. 0.52% of 360,000 active. AID 588674, 2011;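 active = mean inhibition of at least 75% with every replicate also reaching 75%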;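 also: 0% = median of neutral control wells and 100% = pilot-screen positive control compound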
# PAX8 inh HTS – inhibitors of PAX8-driven TPO luciferase reporter, primary screen, RMG-I cells, single concentration. inhibition, % at 12.6 µM. 1.2% of 360,000 active. SteadyGlo, 24 h;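 active = mean replicate inhibition at least 60% with every replicate also reaching 60%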;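 also: luciferase light reporting Pax8 driven TPO promoter activity; plate controls were median of neutral control wells for no effect and mitoxantrone controls for full effect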
# TRPM1 prom inh – inhibitors of MITF-dependent TRPM1 promoter reporter, primary screen, cell-based, SK-MEL-5, single point, luciferase; SK-MEL-5 TRPM1 promoter luciferase, 24 h; inhibition, % at 12.5 µM; 0.83% of 330,000 active;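 active = mean inhibition across replicates of 60% or more, whatever share of single replicates reaches that level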
# Peg3 prom inh – Peg3 promoter-driven luciferase inhibitors, primary screen, cell-based, HeLa, luciferase luminescence; HeLa PEG-Prom luciferase reporter, overnight; inhibition, % at 20 µM; 1.7% of 360,000 active;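 active = inhibition of at least 50% at 20 µM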
# EWS-Fli inh – EWS/Fli-driven NR0B1 reporter inhibitors, primary screen, A673 cells, NR0B1 luciferase, luminescence, MLPCN library | inhibition, % at 12.6 µM | viability-normalised | 0.67% of 350,000 active;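 active = mean inhibition of at least 50% after viability correction, with every replicate also passing that limit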;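 also: firefly luciferase signal divided by Alamar Blue viability fluorescence both relative to DMSO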
# ABHD5 PLIN5 PPI – ABHD5-PLIN5 interaction inhibitors, primary screen, cell lysate, split luciferase complementation, luminescence; Perilipin-5 (Homo sapiens) + 1-acylglycerol-3-phosphate O-acyltransferase ABHD5 (Homo …; Split G. princeps luciferase complementation, 4 h; inhibition, % at 4 µM; 0.78% of 360,000 active; AID 602281, 2012;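 active = inhibition above the mean inhibition across every tested compound plus 3 SD, cut at about 22% in these data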;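 also: 0% = DMSO only wells and the 100% control is not disclosed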
# * marks the source's active call; other numbers are inactive results; . = not tested or not shown.
SMILES,Shn3 inh set2,PAX8 inh HTS,TRPM1 prom inh,Peg3 prom inh,EWS-Fli inh,ABHD5 PLIN5 PPI
O=C(/C=C/c1ccco1)Oc1cc(Br)cc(/C=N/NC(=O)c2ccccc2O)c1,94.4*,10.3,25.5,16.1,-2.9,1.9
N#C[C@H]1[C@@H](c2ccccc2)[C@H](CO)N1C(=O)c1ccc2c(c1)OCO2,.,5.9,.,.,3.2,.
C[C@@H]1CN([C@H](C)CO)S(=O)(=O)c2ccc(C3=CCCC3)cc2O[C@H]1CN(C)S(C)(=O)=O,.,.,.,.,-1.1,.
Cc1ccc(S(=O)(=O)N[C@H]2CC[C@H](CC(=O)NC3CCCCC3)O[C@H]2CO)cc1,.,3.3,.,.,-4.9,.
Cc1cccc(NC(=O)CN2CCN(C(=O)CN3C(=O)NC4(CC(C)CC(C)(C)C4)C3=O)CC2)c1C (stereo not drawn),51.3,6.6,9.8,-5.8,0.4,-5.7
O=C(Nc1cccnc1)c1cccc(S(=O)(=O)N2CCc3ccccc32)c1,24.0,14.7,17.6,29.5,12.8,1.4
FCCCOc1ccc(-c2nccc(-c3ccccn3)n2)cc1,-20.6,-11.9,-40.6,-172.9,-21.9,-0.6
CN1CC(=O)N2C(c3ccc(Cl)cc3)c3[nH]c4ccccc4c3C[C@H]2C1=O (stereo partly drawn),42.4,103.4*,6.8,14.0,49.3,4.8
CCC1CCCCN1CCCNC(=O)c1cn(CC)c2ccc(S(=O)(=O)N3CCc4ccccc4C3)cc2c1=O (stereo not drawn),19.0,-1.8,6.2,76.7*,14.6,-0.2
COc1ccc(-c2csc(N3CCN(c4cc(C)nc5ccccc45)CC3)n2)cc1OC,36.6,36.3,72.9*,99.8*,29.5,9.1
Cc1[nH]nc2nc(SCC(=O)NC3CCCCC3)n(-c3ccc(Br)cc3)c(=N)c12,27.2,108.9*,25.6,28.2,.,-3.7
O=C(Nc1ccc(S(=O)(=O)Nc2nccs2)cc1)c1cccc(N2C(=O)c3ccccc3C2=O)c1,5.3,-6.5,-10.5,-11.9,4.2,0.1
Nc1nc(-c2cccs2)c(CC(=O)O)s1,-11.4,-32.8,-2.3,21.0,-8.0,-12.8
CNC(=O)C[C@H]1CC[C@H]2[C@H](COc3ccc(NC(=O)C4CCCCC4)cc3C(=O)N2C)O1,.,2.5,.,.,4.3,.
CNC1=C(N(C(C)=O)c2ccc(Br)cc2)C(=O)c2ccccc2C1=O,77.8,105.3*,106.8*,101.6*,.,-8.2
C[C@@H]1CN([C@H](C)CO)C(=O)c2c(c3ccccc3n2C)-c2ccccc2CO[C@@H]1CN(C)C,.,88.3*,.,.,8.5,.
CN(C)CCCN(C(=O)c1ccc2c(c1)OCCO2)c1nc2ccc(Cl)cc2s1,-12.1,.,1.0,-11.2,-22.8,13.8
COc1ccc(C(=O)Nc2ccc(NC(=O)c3cccc(OC)c3)cn2)cc1,3.0,-69.0,-1.9,20.9,4.4,13.9
O=C(Nc1nc2c(F)cc(F)cc2s1)c1ccccn1,87.6*,6.0,65.1*,75.3*,53.1*,-5.2
C[C@@H]1CN([C@H](C)CO)S(=O)(=O)c2ccc(-c3cccc(C#N)c3)cc2O[C@H]1CN(C)Cc1cccc(F)c1,.,50.5,.,.,31.5,.
CSc1nc(N(CCO)CCO)c2sc3nc(-c4ccco4)c4c(c3c2n1)CCC4,-8.0,.,-1.6,13.4,.,22.1*
Cc1oc(-c2cccc(Cl)c2)nc1CN1CCC(C(=O)NCCCN2CC(C)CC(C)C2)CC1 (stereo not drawn),-13.5,.,96.2*,91.6*,.,7.0
N#Cc1ccc(-c2ccc(Cl)cc2)nc1SCC(=O)c1cccc(Cl)c1,15.5,-15.2,24.8,85.5*,.,-1.8
C[C@@H]1CN([C@@H](C)CO)S(=O)(=O)c2ccc(-c3cccnc3)cc2O[C@H]1CN(C)Cc1ccncc1,.,.,.,.,4.5,.
COc1ccc(S(=O)(=O)Nc2ccc3c(c2)CC(=O)N([C@@H](C)CO)C[C@@H](C)[C@@H](CN(C)Cc2ccc(C(F)(F)F)cc2)O3)cc1,.,18.7,.,.,8.6,.
O=S(=O)(c1cccs1)N1CCCCN2[C@H](CO)[C@H](c3ccc(-c4ccccc4)cc3)[C@@H]2C1,.,18.4,.,.,-1.2,.
C/C(=N\NC(=O)C1CCCN(S(=O)(=O)c2ccccc2)C1)c1ccccn1 (stereo not drawn),72.2,.,48.4,38.3,.,-4.1
C[C@@H]1CN([C@@H](C)CO)C(=O)Cc2cc(NS(=O)(=O)c3ccc(Cl)cc3)ccc2O[C@@H]1CN(C)Cc1ccc(-c2ccccc2)cc1,.,-12.4,.,.,0.8,.

# Assay outcomes (PubChem BioAssay)
